FMDV antiviral = blocks foot and mouth disease virus | 410,000 compounds, 1.2% hits | Potency, µM (titrated, usually from 57.9 µM), for the others: top-dose activity change, negative = inhibition, actives largely listed as inhibitors | FMDV antiviral cell-based qHTS | AID 1159524; calls by dose curve; tested in HEK293T cells; also: read-out not given here; nearly all actives have a fitted effect of over 45% in size
Tb PYK inh = T. brucei pyruvate kinase inhibition. 410,000 compounds, 0.12% hits. Potency, µM (top dose mostly 76.8 µM), for the others: at the highest dose activity, negative = inhibition, hits mostly inhibitors. TbPYK enzyme, Kinase-Glo Plus ATP luminescence, 45 min; also: nearly all actives have a fitted effect of over 50% in size
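Luminescent Kinase-Glo Plus end-point after 45 min room-temperature reaction of T. brucei pyruvate kinase started with 130 uM ADP (final). Buffer TEA 50 mM pH 7.2 with KCl, MgCl2, BSA, Tween-20; titration-based qHTS with fitted concentration-effect curves.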
Sm TGR inh = inhibitors of Schistosoma mansoni thioredoxin glutathione reductase; purified TGR, DTNB reduction, TNB absorbance 405 nm; Potency, µM (highest dose often 114 µM), for the others: at the highest dose activity change, negative = inhibition, actives largely listed as inhibitors; 360,000 compounds, 3% hits; Q962Y6; also: nearly all actives have a fitted effect of over 60% in size
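TGR 20 nM + NADPH 100 uM (dispensed conc.), cpd preinc 15 min RT; start with NADPH (500 uM addition) then DTNB (15 mM addition). Kinetic TNB absorbance, 405 nm filter. Four-parameter Hill fit across titration.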
RE007 growth inh = less growth of the S. pombe RE007 Vpr strain. S. pombe RE007 Vpr strain, BacTiter-Glo ATP luminescence, 24 h. Potency, µM (titrated, usually from 92.2 µM), inactives show at the highest dose activity change, negative = less growth, actives largely listed as inhibitors. 360,000 compounds, 0.21% hits. AID 651644; active = well fitted falling curve with a large enough effect; inconclusive = small, poorly fitted or top-dose-only effect; inactive = no such curve, though single readings can be large or run the other way; also: nearly all actives have a fitted effect of over 50% in size
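Fission yeast strain RE007, carrying one chromosomally integrated HIV-1 vpr copy, was seeded at OD 0.01 in PMG+AL medium with 23 nL pinned compound. After 24 h at 30 °C and 99% humidity, viability was read by BacTiter-Glo luminescence.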
An asterisk follows results filed as active; u = inconclusive; x = no result shown; [ ] = another dose, or the depositor's remark. In the library only some 3.7% were active in any assay of this set; here they are far more common. Unless noted, calls follow the shape of the dose curve; as a rule, active = well fitted curve in the direction sought with a large enough effect; inconclusive = small, poorly fitted or top-dose-only effect, or another doubt; inactive = no such curve, though single readings can be large; an effect the other way counts as inactive or inconclusive. % is scaled to controls: 0 for no effect and ±100 for the full control effect; potency is read from the fitted curve at half-maximal effect.

SMILES	FMDV antiviral	Tb PYK inh	Sm TGR inh	RE007 growth inh
Cc1occc1C(=O)NCc1ccco1	7.5%	-18.4%	-2.9%	18.9%
CCn1c(=O)n(CC)c2cc(N3CCCCC3)c(NC(=O)Nc3cc(Cl)ccc3OC)cc21	0.0%	4.6%	-7.5%	x
CC(=O)Nc1ccc2c(=O)n(-c3ccccc3)sc2c1	13.8%	7.08µM*	x	12.2%
CN(Cc1ccccc1)C(=C(Cl)Cl)/C(=C1/NCCN1C)[N+](=O)[O-]	15.9%	4.9%	-15.7%	-0.2%
COc1ccc(CN2CCNC(=O)C2CC(=O)N(C)CC2CCOCC2)cc1OC (configuration not stated)	-0.8%	1.5%	u	10.4%
Cc1cccc(OCCSc2nc3ccc(NC(=O)COc4ccccc4F)cc3s2)c1	-17.2%	-4.1%	-2.5%	x
Cc1[nH]c2ccccc2c1C1=CC(=O)C=CC1=O	u	3.98µM*	x	25.1µM*
CC(=O)Nc1ccc(NC(=O)COC(=O)c2c(C)nn(-c3ccccc3)c2C)cc1	-9.3%	-3.4%	-24.9%	0.3%
COc1cc(C2CC(=O)N(Cc3cccc(F)c3)c3ccccc3S2)cc(OC)c1OC (configuration not stated)	25.1µM*	3.3%	0.4%	x
O=C(C1CCCN(S(=O)(=O)c2cccc3nsnc23)C1)N1CCN(c2ccccn2)CC1 (configuration not stated)	28.2µM*	-1.8%	-17.8%	0.2%
Cc1csc(=O)n1CCC(=O)OCC(=O)NNC(=O)c1ccc(Cl)cc1	-12.0%	-13.0%	35.5µM*	0.1%
CCCc1nn2c(=O)cc(COC(=O)c3cccc(NC(=O)COc4ccc(F)cc4)c3)nc2s1	-11.9%	-3.9%	-4.3%	x
Cc1ccc(NC(=O)C2(c3cccs3)CCOCC2)cc1Cl	-23.9%	1.3%	13.3%	x
O=C(C1CCCN(S(=O)(=O)c2cccc3nsnc23)C1)N1CCN(c2cccc(Cl)c2)CC1 (configuration not stated)	11.2µM*	1.7%	0.2%	x
Cc1ccc(C(=O)NCc2ccco2)cc1Br	-7.2%	0.1%	44.7µM*	-22.8%
COc1ccc(NC(=O)c2ccco2)cc1NC(=O)c1ccc(C)c(C)c1	4.5%	3.2%	4.8%	x
CSc1ncc(C(=O)NCc2cccc(C)c2)c(-c2ccccc2)n1	-6.3%	-1.9%	0.6%	x
COc1ccc(/C(O)=C2/C(=O)C(=O)N(CCCN(C)C)C2c2ccc(C)o2)cc1Cl (configuration not stated)	x	x	44.7µM*	x
COc1ccc(NC(=O)c2cnc3ccccn3c2=O)c(OC)c1	35.3%	4.8%	x	-3.6%
O=C(NC(=S)Nc1ccccc1N1CCCCC1)c1ccco1	22.4µM*	-2.9%	0.9%	16.8%
Cc1c(Br)cc(C(=O)NCc2ccco2)c(C)c1C	-26.0%	-11.6%	35.5µM*	-12.2%
CN(C)c1ncnc2ccc(-c3ccc4c(c3)OCO4)cc12	-14.1%	x	x	x
O=NCc1ccc([N+](=O)[O-])o1	x	-15.2%	x	x
COc1cccc(Nc2nnc(SCC(=O)Nc3sccc3C(N)=O)s2)c1	15.8µM*	-8.1%	x	-1.4%
O=C(CSc1cn(CC(=O)N2CCCC2)c2ccccc12)Nc1ccccc1C(F)(F)F	6.7%	-12.6%	-7.5%	x
SMILES	FMDV antiviral	Tb PYK inh	Sm TGR inh	RE007 growth inh
NC(=S)NN=C1CSSC1	-28.6%	-17.2%	x	u
CCOC(=O)c1cc(-c2ccccc2)n(-c2cccc(C(=O)NC(C)CC)c2)c1C (configuration not stated)	-7.5%	1.1%[15.4 µM]	14.3%	x
COc1ccc(NC(=O)C2=C(C)Nc3c(C(=O)Nc4ccc(C)cc4)cnn3C2c2cccc(Cl)c2)cc1 (configuration not stated)	-9.4%	0.0%	1.8%	x
Cc1ccc(Oc2c(C(F)(F)F)oc3c(CN4CCC(C)CC4)c(O)ccc3c2=O)cc1	-3.6%	0.6%	-4.5%	x
COc1ccccc1CNc1ncncc1-c1ccc(C(=O)N(C)C)cc1	-2.2%	x	x	x
COc1cccc(N2C(=O)N(CC(=O)NCc3cccc(OC)c3OC)c3ccccc3S2(=O)=O)c1	u	1.3%	9.2%	x
COc1ccccc1C1CN(Cc2c(C)nc3sccn23)Cc2ccccc2O1 (configuration not stated)	7.2%	x	x	x
Cc1ccc(Sc2ncnc3onc(C)c23)cc1	17.8µM*	-1.7%	-23.2%	u
COc1ccc(/C=N/Nc2nc(-c3cccnc3)nc3ccccc23)cc1OC	-11.8%	-3.8%	-0.3%	-21.9%
CCCN1C(=O)CC(Sc2ncccc2C(=O)O)C1=O (configuration not stated)	-17.6%	-0.7%	-2.3%	3.3%
Cc1c(NC(=O)/C=C/c2cn(-c3ccccc3)nc2-c2ccc(F)cc2)c(=O)n(-c2ccccc2)n1C	-17.5%	u	3.16µM*	3.0%
CCCCn1nnnc1SCC(=O)NCc1ccco1	-5.3%	1.9%	39.8µM*	x
Cc1ccc(-c2cc(C(F)(F)F)n3ncc(-c4ccc(Cl)cc4)c3n2)cc1	9.3%	-7.2%	5.3%	x
O=C(Nc1ccc(F)cc1F)c1cc(-c2ccco2)nc2ccccc12	-1.7%	u	11.2µM*	-16.2%
CCOC(=O)C1CCCN(C(=O)c2cc3nc(-c4ccc5c(c4)OCO5)cc(C(F)(F)F)n3n2)C1 (configuration not stated)	35.5µM*	7.6%	11.5%	6.6%
CN=c1sc2c(n1C)C(=O)c1ccccc1C2=O	u	-25.4%	x	10µM*
COc1ccc(/C=C/C(=O)CC(O)(c2ccccc2)C(F)(F)F)cc1 (configuration not stated)	35.5µM*	-2.0%	-31.5%	-23.4%
COc1ccc(NC(=O)C2Cc3c(-c4cccc(F)c4)ccnc3O2)cc1OC (configuration not stated)	15.8µM*	-3.6%	x	-5.6%[18.4 µM]
CCn1c(=O)cc(SCC(=O)N2CCN(Cc3ccc4c(c3)OCO4)CC2)c2ccccc21	39.8µM*	27.3%	-28.5%	3.8%
COc1cccc(NC(=O)N2CCN(c3nc(-c4cccc(OC)c4)cs3)CC2)c1	31.6µM*	-21.8%	5.9%	-2.6%
COc1ccc(NC(=O)Nc2cccs2)cn1	17.0%	-14.0%	12.6µM*	-0.8%
Cc1ccc(S(=O)(=O)Nc2nc3n(n2)C(c2ccccc2Cl)C=C(c2ccccc2)N3)cc1 (configuration not stated)	0.5%	0.5%	1.8%	x
Cc1ccc(-c2nc3nc4ccccc4nc3n2Cc2ccco2)cc1	5.0%	-11.6%	17.8µM*	3.8%
O=C(c1ccco1)N1CCN(C(=O)c2ccc(CS(=O)c3ccc(Cl)cc3)o2)CC1 (configuration not stated)	-7.6%	-4.4%	39.8µM*	-1.9%
Cc1ccc(C(C(=O)NC2CCCC2)N(Cc2cccnc2)C(=O)c2snc(C(N)=O)c2N)o1 (configuration not stated)	-6.9%	2.6%	44.7µM*	-10.8%

Source: PubChem
